Vaccinia stage = Vaccinia orthopox stage-specific inhibition | Vaccinia-infected cells, mCherry/Venus stage reporter fluorescence; hits give low values | activity change (mCherry), % (no concentration beside the values) | 89,000 tested, 0.01% active | AID 1053133; in the data active = activity change below about -37%, passing the limit was not always enough; tested in A549 cells
Hits are given with their value; – = inactive. Only a selection was taken, and hits are over-represented in it overall.

SMILES	Vaccinia stage
C/C=C/c1ccc([C@H]2[C@@H](CO)N3C(=O)CN(Cc4ccc(C)cc4)C[C@@H]23)cc1	–
CCN1[C@@H]2c3ccc(-c4ccc(F)cc4)c(=O)n3C[C@@H]2[C@@H](CO)[C@@H]1C(=O)NCCc1cn(C)cn1	–
C[C@H](CO)N1C[C@H](C)[C@H](CN(C)C(=O)c2ccccc2)Oc2cc(C3=CCCC3)ccc2S1(=O)=O	–
CCCNC(=O)N1C[C@H]2[C@@H](c3ccccc31)[C@@H](CO)N2C(=O)Nc1ccc(F)cc1	–
COc1ccccc1CN1CC[C@@H]2[C@@H](CO)Nc3ccc(-c4ccc(C(=O)N(C)C)cc4)cc3[C@@H]21	-39
C[C@H](CO)N1C[C@H](C)[C@H](CN(C)C(=O)NC2CCCCC2)Oc2ccc(NC(=O)NC3CCCCC3)cc2C1=O	–
COc1ccccc1-c1cnc2c(c1)C(=O)N([C@H](C)CO)C[C@@H](C)[C@H](CN(C)C(=O)c1ccncc1)O2	–
COc1ccc(NC(=O)Nc2cccc3c2O[C@H](CN(C)C(=O)Nc2ccc4c(c2)OCO4)[C@H](C)CN([C@@H](C)CO)C3=O)cc1	–
O=C(C[C@@H]1C[C@H]2c3cc(NC(=O)C4CCC4)ccc3O[C@H]2[C@H](CO)O1)NCC(F)(F)F	–
CS(=O)(=O)Nc1ccc2c(c1)[C@@H]1C[C@H](CC(=O)NCc3ccncc3)O[C@H](CO)[C@@H]1O2	–
C[C@H]1CCCCO[C@H](CN(C)CC2CC2)[C@@H](C)CN([C@@H](C)CO)C(=O)c2cc(NS(=O)(=O)c3ccccc3)ccc2O1	–
CO[C@H]1CN(C)C(=O)c2ccc(NC(=O)c3ccc(F)cc3)cc2OC[C@H](C)N(C(=O)c2ccc(F)cc2)C[C@@H]1C	-87
CC(C)NC(=O)N1C[C@H]2[C@@H](c3ccccc31)[C@@H](CO)N2C(=O)c1ccccn1	–
CCC(=O)N(CC)C[C@H]1[C@H](c2ccccc2)[C@@H](CO)N1C(C)=O	–
COC(=O)C[C@@H]1CC[C@@H]2[C@@H](COc3ccc(NS(=O)(=O)c4ccccc4Cl)cc3C(=O)N2C)O1	–
C[C@H](NC(=O)C[C@H]1C[C@H]2c3cc(NC(=O)Nc4ccc(C(F)(F)F)cc4)ccc3O[C@H]2[C@@H](CO)O1)c1ccccc1	–
C[C@@H]1CN([C@@H](C)CO)C(=O)c2cc(NS(=O)(=O)c3ccc(F)cc3)ccc2O[C@@H](C)CCCCO[C@@H]1CN(C)C	–
CCCNC(=O)N(C)C[C@H]1Oc2cc(C#CC3CC3)ccc2S(=O)(=O)N([C@@H](C)CO)C[C@@H]1C	–
COc1cccc(-c2ccc([C@@H]3[C@H]4CN(C(=O)CN5CCOCC5)CC(=O)N4[C@H]3CO)cc2)c1	–
C[C@H](CO)N1C[C@H](C)[C@H](CN(C)S(=O)(=O)c2ccc(F)cc2)Oc2c(NS(=O)(=O)c3cn(C)cn3)cccc2C1=O	–
CN1C(=O)c2cc(NC(=O)C3CC3)ccc2OC[C@@H]2O[C@H](CC(=O)NCCc3ccncc3)CC[C@H]21	–
COc1ccc(NC(=O)Nc2cccc3c2O[C@@H](CN(C)S(C)(=O)=O)[C@H](C)CN([C@H](C)CO)C3=O)cc1	–
O=C(NC1CCC1)[C@H]1[C@H](CO)[C@H]2Cn3c(ccc(-c4ccccc4F)c3=O)[C@@H]1N2C(=O)CC1CC1	–
Cc1ccccc1-c1ccc([C@@H]2[C@@H](CO)N3C(=O)CN(C(=O)Nc4ccc(F)cc4)C[C@@H]23)cc1	–
C[C@@H]1CN([C@@H](C)CO)C(=O)c2cc(NC(=O)Nc3cccc4ccccc34)ccc2O[C@@H](C)CCCCO[C@H]1CN(C)C(=O)Cc1ccccc1	–
SMILES	Vaccinia stage
CO[C@@H]1CN(C)C(=O)c2ccc(NC(=O)c3ccc(F)cc3)cc2OC[C@@H](C)N(C(=O)c2ccc(F)cc2)C[C@@H]1C	–
COc1ccc(S(=O)(=O)Nc2ccc3c(c2)CC(=O)N([C@@H](C)CO)C[C@@H](C)[C@H](CN(C)Cc2ccc(C(=O)Nc4ccccc4N)cc2)O3)cc1	–
COCC#Cc1ccc([C@@H]2[C@H]3CN(C(=O)Nc4ccc(F)cc4)CC(=O)N3[C@H]2CO)cc1	–
CCC(=O)N[C@H]1C=C[C@H](CC(=O)NCCN2CCCCC2)O[C@H]1CO	–
O=C(C[C@H]1C=C[C@@H](NC(=O)C2CCC2)[C@@H](CO)O1)Nc1nccs1	–
C[C@@H]1CN([C@@H](C)CO)C(=O)c2cccc(NS(C)(=O)=O)c2O[C@@H]1CN(C)Cc1ccc2c(c1)OCO2	–
C[C@@H]1CCCCO[C@@H](CN(C)S(=O)(=O)c2ccc(F)cc2)[C@H](C)CN([C@H](C)CO)C(=O)c2cc(NC(=O)CCCN(C)C)ccc2O1	–
CN1CCN(C(=O)c2cc3c(c(-c4cccc(Br)c4)n2)[C@H](CCO)N([S@@](=O)C(C)(C)C)C3)CC1	–
COc1ccc(NC(=O)Nc2ccc3c(c2)CC(=O)N([C@H](C)CO)C[C@@H](C)[C@@H](CN(C)S(=O)(=O)c2ccccc2)O3)cc1	–
CO[C@H](CN(C)Cc1ccc2c(c1)OCO2)[C@@H](C)CN(C(=O)Nc1ccc(F)cc1)[C@H](C)CO	–
COc1ccccc1CN1CC[C@H]2[C@H](CO)Nc3ccc(-c4ccc(C(=O)N(C)C)cc4)cc3[C@H]21	-40
C[C@H](CO)N1C[C@H](C)[C@H](CN(C)Cc2cncnc2)Oc2cc(-c3ccncc3)ccc2S1(=O)=O	–
COc1ccccc1-c1ccc([C@H]2[C@H](C#N)N(C(=O)C3CC3)[C@H]2CO)cc1	–
CN1CCN(C(=O)c2cc3c(c(-c4cccc(C#CCC5CCCC5)c4)n2)[C@@H](CCO)N(S(=O)C(C)(C)C)C3)CC1 (some centres undefined)	-65
Cc1ccc(S(=O)(=O)N[C@@H]2CC[C@@H](CCn3cc(-c4cccc(F)c4)nn3)O[C@H]2CO)cc1	–
C[C@@H]1CN([C@@H](C)CO)C(=O)c2cc(NS(C)(=O)=O)ccc2O[C@@H](C)CCCCO[C@H]1CN(C)Cc1ccncc1	–
Cc1cc(C(=O)Nc2cccc3c2O[C@H](CN(C)Cc2ccccc2)[C@H](C)CN([C@H](C)CO)C3=O)n(C)n1	–
COc1ccccc1CN1C(=O)c2ccccc2[C@@]2(Cc3ccccc3N(CCN3CCOCC3)C2=O)[C@@H]1c1ccc(CO)cc1	–
O=C([C@@H]1[C@@H](CO)[C@@H]2Cn3c(ccc(C4=CCCC4)c3=O)[C@H]1N2C(=O)c1ccncc1)N1CCOCC1	–
O=C(CN1CCOCC1)N[C@H]1CC[C@H](CCNC(=O)C2CCC2)O[C@@H]1CO	–
COc1ccc2c3c([nH]c2c1)[C@@H](CO)N(S(C)(=O)=O)CC31CCN(C(=O)c2cccnc2)CC1	–
N#Cc1ccc(-c2ccc3c(c2)[C@@H]2[C@@H](CCN2C(=O)C2CC2)[C@@H](CO)N3)cc1	–
CCCNC(=O)Nc1ccc2c(c1)OC[C@H](C)N(S(C)(=O)=O)C[C@@H](C)[C@H](OC)CN(C)C2=O	–
CN(C)C(=O)c1ccc(-c2ccc3c(c2)[C@H]2[C@H](CCN2Cc2ccc4c(c2)OCO4)[C@H](CO)N3)cc1	–
CN(C)C(=O)c1ccc(-c2ccc3c(c2)[C@@H]2[C@@H](CCN2Cc2ccc4c(c2)OCO4)[C@H](CO)N3)cc1	–
COCCNC(=O)c1cc2c(c(-c3cccc(-c4cccc(F)c4)c3)n1)[C@@H](CCO)N([S@](=O)C(C)(C)C)C2	–
C[C@@H]1CN([C@H](C)CO)C(=O)c2cc(NC(=O)C3CCCCC3)ccc2O[C@@H]1CN(C)S(=O)(=O)c1cn(C)cn1	–
Cc1noc(C)c1S(=O)(=O)Nc1ccc2c(c1)C(=O)N([C@@H](C)CO)C[C@@H](C)[C@@H](CN(C)C)OCCCC[C@H](C)O2	–
C[C@H](NC(=O)C[C@H]1C[C@@H]2c3cc(NC(=O)Cc4ccncc4)ccc3O[C@@H]2[C@@H](CO)O1)c1ccccc1	–

From PubChem BioAssay
